Measurements published in PubChem BioAssay (EPA / NIEHS).
Where “and” joins values, the source holds several entries; their conditions need not be identical. Equal entries are not always repeated. Records with an inconclusive call do not appear. Calls of active or inactive are those of the source. Rule for the calls: active = hit-call score of the fitted dose curve at least 0.9, where 1 is the maximum; inconclusive = response in the unintended direction; inactive = score below 0.9.

Columns and labels:
[1] = ATG_XTT_Cytotoxicity: Cytotoxicity Assessment in the Attagene TRANS-FACTORIAL HepG2 Assay (AID 2283584)
How it was run: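 Transfect HepG2 with GAL4-UAS reporter units, dose compound, incubate 24 h, then measure viable cell number by XTT. Fit concentration response against DMSO baseline.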

[2] = TOX21_p53_BLA_p2_viability: Viability Assessment in the Tox21 HCT-116 p53 Agonism Beta-lactamase Assay, Phase 2 (AID 2283591);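 note: compound exposure lasted 16 h at 37 °C; actives lower the ATP signal meaning cytotoxicity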
How it was run: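 HCT116 p53-bla cells, 4000/well, dosed after 5 h plating (217-fold dilution of DMSO stocks) and incubated 16 h at 37C. Viability taken as cellular ATP by CellTiter-Glo luminescence after 30 min RT; signal loss marks cytotoxicity.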

[3] = molecular target: Cellular tumor antigen p53 (Homo sapiens) (UniProt P04637); assay: TOX21_p53_BLA_p2_ratio: Tox21 HCT-116 p53 Agonism Beta-lactamase Assay, Ratio, Phase 2 (AID 2283592)
How it was run: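 Cleaved-to-uncleaved substrate ratio (460 vs 530 nm) measured in HCT116 cells with an inducible beta-lactamase reporter linked to p53 activity. Compounds incubated 16 h at 37C before 2 h room-temperature CCF4-AM loading.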

[4] = TOX21_p53_BLA_p3_viability: Viability Assessment in the Tox21 HCT-116 p53 Agonism Beta-lactamase Assay, Phase 3 (AID 2283593);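 note: cells exposed to compound for 16 h before reading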
How it was run: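 HCT116 cells, 4000/well, dosed 5 h after plating by pin transfer (217-fold dilution from DMSO stock) and incubated 16 h at 37C, 5% CO2. Viability read as ATP luminescence with CellTiter-Glo after 30 min at room temperature.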

[5] = molecular target: Cellular tumor antigen p53 (Homo sapiens) (UniProt P04637); assay: TOX21_p53_BLA_p3_ratio: Tox21 HCT-116 p53 Agonism Beta-lactamase Assay, Ratio, Phase 3 (AID 2283596)
How it was run: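 Cells were seeded at 4000/well, rested 5 h at 37C, then dosed with DMSO compound solutions (217-fold dilution) for 16 h. CCF4-AM substrate was loaded for 2 h at room temperature, and the 460/530 nm emission ratio was fitted for gain of signal versus DMSO.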

[6] = molecular target: Cellular tumor antigen p53 (Homo sapiens) (UniProt P04637); assay: TOX21_p53_BLA_p5_ratio: Tox21 HCT-116 p53 Agonism Beta-lactamase Assay, Ratio, Phase 5 (AID 2283599)
How it was run: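 HCT-116 p53-bla cells (4000/well) plated 5 h, dosed with compound (217-fold DMSO dilution) for 16 h at 37 C; CCF4-AM substrate 2 h at room temperature. Activity is the 460/530 nm emission ratio (405 nm excitation), fitted in gain-of-signal direction versus DMSO.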

[7] = TOX21_p53_BLA_p5_viability: Viability Assessment in the Tox21 HCT-116 p53 Agonism Beta-lactamase Assay, Phase 5 (AID 2283600)
How it was run: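 Viability is taken from cellular ATP content, measured by luciferase luminescence in the same wells after the beta-lactamase ratio read. Cells are seeded at 4000 per well and exposed to DMSO-dissolved compounds, diluted 217-fold, for 16 h.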

[8] = molecular target: Cellular tumor antigen p53 (Homo sapiens) (UniProt P04637); assay: TOX21_p53_BLA_p4_ratio: Tox21 HCT-116 p53 Agonism Beta-lactamase Assay, Ratio, Phase 4 (AID 2283601)
How it was run: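 HCT-116 p53 beta-lactamase reporter cells (4000/well) preincubated 5 h, then compound (217-fold dilution of DMSO stock) for 16 h at 37C. CCF4-AM substrate added 2 h at room temperature; 460/530 nm emission ratio fitted upward versus DMSO.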

[9] = TOX21_p53_BLA_p4_viability: Viability Assessment in the Tox21 HCT-116 p53 Agonism Beta-lactamase Assay, Phase 4 (AID 2283597);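 note: hits lower the luminescence signal meaning cytotoxicity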
How it was run: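 Viability is taken as cellular ATP: after 16 h compound exposure of HCT116 cells and a 2 h room-temperature CCF4-AM substrate step, CellTiter-Glo reagent is added and luminescence is measured 30 min later.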

Chain of Cellular tumor antigen p53 (Homo sapiens) (P04637 whole entry, looked up): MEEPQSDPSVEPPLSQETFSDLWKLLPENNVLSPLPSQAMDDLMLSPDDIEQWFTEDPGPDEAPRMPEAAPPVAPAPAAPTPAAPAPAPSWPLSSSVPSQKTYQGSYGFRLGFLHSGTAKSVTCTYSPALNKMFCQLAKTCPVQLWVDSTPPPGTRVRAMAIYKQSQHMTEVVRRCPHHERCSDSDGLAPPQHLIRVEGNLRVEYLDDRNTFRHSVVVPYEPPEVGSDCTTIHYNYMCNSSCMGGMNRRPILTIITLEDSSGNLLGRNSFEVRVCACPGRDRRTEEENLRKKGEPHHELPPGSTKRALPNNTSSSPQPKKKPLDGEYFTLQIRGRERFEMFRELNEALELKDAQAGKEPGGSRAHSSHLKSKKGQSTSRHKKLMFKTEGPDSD

Row | Structure (SMILES) | outcome [1] | outcome [2] | outcome [3] | outcome [4] | outcome [5] | outcome [6] | outcome [7] | outcome [8] | outcome [9] | AC50 [3] | AC50 [5] | AC50 [6] | AC50 [9] | AC50 [8]
1 | COc1ccc(C(=O)c2ccccc2)c(O)c1 | inactive | inactive | inactive | inactive | inactive | inactive | inactive | inactive | – | – | – | – | – | –
2 | CCOC(=O)/C=C\C(=O)OCC | inactive | inactive | inactive | inactive | inactive | inactive | – | inactive | – | – | – | – | – | –
3 | CC(C)[N+](C)(CCOC(=O)C1c2ccccc2Oc2ccccc21)C(C)C | inactive | inactive | inactive | inactive | inactive | inactive | inactive | inactive | inactive | – | – | – | – | –
4 | CC(C)=CCCC(C)=CC#N | inactive | inactive | inactive | inactive | inactive | inactive | – | inactive | – | – | – | – | – | –
5 | Fc1ccc(Br)cc1 | inactive | inactive | inactive | inactive | inactive | inactive | – | inactive | inactive | – | – | – | – | –
6 | C=CC(=O)OCCCCCCOC(=O)C=C | inactive | inactive | – | inactive | – | – | inactive | inactive | inactive | 69.1 µM (active) and 66.7 µM (active) | 54.4 µM (active) and 63.2 µM (active) | 42.4 µM (active) and 63.2 µM (active) | – | –
7 | c1ccc2c(c1)[nH]c1ccccc12 | inactive | inactive | inactive | inactive | inactive | inactive | inactive | inactive | – | – | – | – | – | –
8 | CC(C)(C)C1CCC(=O)CC1 | inactive | inactive | inactive | inactive | inactive | inactive | – | inactive | – | – | – | – | – | –
9 | CC1OC(=O)C(C)OC1=O (stereo not given) | inactive | inactive | inactive | inactive | inactive | – | inactive | – | – | – | – | – | – | –
10 | O=C1CCCCCCCCCCCN1 | inactive | inactive | inactive | inactive | inactive | inactive | – | inactive | inactive | – | – | – | – | –
11 | CCCCC(=O)O | inactive | inactive | inactive | inactive | inactive | inactive | inactive | inactive | inactive | – | – | – | – | –
12 | CC1(C)CCC[C@]2(C)[C@H]3CC(=O)O[C@]3(C)CC[C@@H]12 | inactive | inactive | inactive | inactive | inactive | inactive | – | inactive | inactive | – | – | – | – | –
13 | C=CCCCCCCCCO | inactive | inactive | inactive | – | inactive | inactive | inactive | inactive | inactive | – | – | – | – | –
14 | CCCCNS(=O)(=O)c1ccc(C)cc1 | inactive | inactive | inactive | – | inactive | inactive | – | inactive | inactive | – | – | – | – | –
15 | CC(=O)OC(C)c1ccccc1 (stereo not given) | inactive | inactive | inactive | – | inactive | inactive | – | inactive | – | – | – | – | – | –
16 | CC(C)c1ccc(O)c(C(C)C)c1 | inactive | inactive | inactive | inactive | inactive | inactive | inactive | – | – | – | – | – | 44.7 µM (active) | 81 µM (active)
17 | O=C(Cl)c1c(Cl)c(Cl)c(C(=O)Cl)c(Cl)c1Cl | inactive | inactive | inactive | inactive | inactive | inactive | – | inactive | inactive | – | – | – | – | –
18 | CCOC(=O)C1=NOC(c2ccccc2)(c2ccccc2)C1 | inactive | – | inactive | – | inactive | inactive | inactive | inactive | inactive | – | – | – | – | –
19 | CC(Cl)COP(=O)(OCC(C)Cl)OCC(C)Cl (stereo not given) | inactive | inactive | – | inactive | – | inactive | – | – | inactive | – | – | – | – | –
20 | CCC(C)(O)CCCC(C)C (stereo not given) | inactive | – | inactive | inactive | inactive | inactive | inactive | inactive | – | – | – | – | – | –
21 | CCCCCOC(=O)CCCCC | inactive | – | inactive | inactive | inactive | – | – | – | inactive | – | – | – | – | –
22 | CCCCC1CCC(=O)O1 (stereo not given) | inactive | – | inactive | – | inactive | inactive | inactive | inactive | inactive | – | – | – | – | –
23 | O=C1CCCCCCCCCCC1 | inactive | inactive | inactive | – | inactive | – | inactive | inactive | – | – | – | – | – | –
24 | CCCCC(CC)COC(=O)/C=C/c1ccc(OC)cc1 (stereo not given) | inactive | inactive | – | inactive | – | – | inactive | – | inactive | – | – | – | – | –
25 | COC(C=C(C)CCC=C(C)C)OC | inactive | inactive | inactive | – | inactive | inactive | – | inactive | – | – | – | – | – | –
